Laboratory results published in PubChem BioAssay AID1159580 (chemical genetic matrix, 2015).
The whole screen tested about 5,500 compounds, of which about 2,000 (36%) were called active. Inconclusive results (about 18%) are left out. No stated cut-off is given here; in the data, active means normalized growth mostly below about 0.91 (no sharp cut-off); inconclusive means no clear call, values can overlap the other calls; inactive means mostly above about 0.92. The list shows a part of the results.

Experiment: chemical genetic growth profiling, strain panel (AID 1159580);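 further: tested at 20 µM; growth read once vehicle control cultures reached saturation at 30 °C; 1 = growth at the plate median or of vehicle wells; lower values mean less growth of the strain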
Details: growth OD

Measured: normalized growth

O=C1CC2OCC=C3CN4CC[C@]56c7ccccc7N1C5[C@H]2[C@H]3CC46 (some centres not stated)
inactive: S. cerevisiae deletion strains, locus YJR075W, strain HOC1, hits give low values 1.01 | S. cerevisiae deletion strains, locus YKL009W, strain mrt4, hits give low values 1 | S. cerevisiae deletion strains, locus YKL068W, hits give low values 1 | S. cerevisiae deletion strains, locus YKL085W, strain MDH1 (second series), hits give low values 1 | S. cerevisiae deletion strains, locus YKL085W, strain MDH1, hits give low values 1 | S. cerevisiae deletion strains, locus YKL160W, strain elf1, hits give low values 1.03 | S. cerevisiae deletion strains, locus YKL190W, strain CNB1, hits give low values 1.01 | S. cerevisiae deletion strains, locus YKR001C, strain vps1, hits give low values 0.996 | S. cerevisiae deletion strains, locus YKR026C, strain gcn3, hits give low values 1.04 | S. cerevisiae deletion strains, locus YKR091W, strain srl3, hits give low values 1.01 | S. cerevisiae deletion strains, locus YLL001W, strain dnm1, hits give low values 1.03 | S. cerevisiae deletion strains, locus YLL026W, hits give low values 1.01 | S. cerevisiae deletion strains, locus YLL041C, strain sdh2, hits give low values 1.02 | S. cerevisiae deletion strains, locus YLR027C, strain aat2, hits give low values 1.03 | S. cerevisiae deletion strains, locus YLR039C, strain RIC1, hits give low values 1.03 | S. cerevisiae deletion strains, locus YLR058C, strain SHM2, hits give low values 1.02 | S. cerevisiae deletion strains, locus YLR102C, strain apc9, hits give low values 1 | S. cerevisiae deletion strains, locus YLR113W, strain HOG1, hits give low values 0.938 | S. cerevisiae deletion strains, locus YLR221C, strain rsa3, hits give low values 1.02 | S. cerevisiae deletion strains, locus YLR258W, strain gsy2, hits give low values 1.03 | S. cerevisiae deletion strains, locus YLR262C, strain YPT6 (second series), hits give low values 1.05 | S. cerevisiae deletion strains, locus YLR262C, strain YPT6, hits give low values 1.1 | S. cerevisiae deletion strains, locus YLR268W, strain sec22, hits give low values 0.994 | S. cerevisiae deletion strains, locus YLR320W, strain mms22, hits give low values 1.03 | S. cerevisiae deletion strains, locus YLR330W, strain CHS5, hits give low values 1.01 | S. cerevisiae deletion strains, locus YLR342W, strain FKS1 (second series), hits give low values 0.999 | S. cerevisiae deletion strains, locus YLR342W, strain FKS1, hits give low values 1.01 | S. cerevisiae deletion strains, locus YLR357W, strain rsc2, hits give low values 1.03 | S. cerevisiae deletion strains, locus YLR370C, strain arc18, hits give low values 1.03 | S. cerevisiae deletion strains, locus YLR371W, strain rom2, hits give low values 0.993 | S. cerevisiae deletion strains, locus YLR384C, strain iki3, hits give low values 1.03 | S. cerevisiae deletion strains, locus YLR418C, strain cdc73, hits give low values 0.961 | S. cerevisiae deletion strains, locus YML016C, strain PPZ1, hits give low values 1.01 | S. cerevisiae deletion strains, locus YML032C, strain rad52, hits give low values 0.995 | S. cerevisiae deletion strains, locus YML120C, strain ndi1, hits give low values 1.02 | S. cerevisiae deletion strains, locus YML124C, strain tub3, hits give low values 0.999 | S. cerevisiae deletion strains, locus YMR058W, strain fet3, hits give low values 1.02 | S. cerevisiae deletion strains, locus YMR078C, strain ctf18, hits give low values 0.998 | S. cerevisiae deletion strains, locus YMR125W, strain sto1, hits give low values 1.02 | S. cerevisiae deletion strains, locus YMR129W, hits give low values 1.03 | S. cerevisiae deletion strains, locus YMR205C, strain PFK2, hits give low values 1.05 | S. cerevisiae deletion strains, locus YMR223W, strain ubp8, hits give low values 0.989 | S. cerevisiae deletion strains, locus YMR231W, strain pep5, hits give low values 1.03 | S. cerevisiae deletion strains, locus YMR263W, strain SAP30, hits give low values 1.01 | S. cerevisiae deletion strains, locus YMR307W, strain GAS1, hits give low values 0.979 | S. cerevisiae deletion strains, locus YNL067W, strain RPL9B, hits give low values 1.01 | S. cerevisiae deletion strains, locus YNL071W, strain lat1, hits give low values 1.01 | S. cerevisiae deletion strains, locus YNL128W, strain TEP1, hits give low values 1.01 | S. cerevisiae deletion strains, locus YNL153C, strain GIM3, hits give low values 1.02 | S. cerevisiae deletion strains, locus YNL183C, strain NPR1, hits give low values 0.933 | S. cerevisiae deletion strains, locus YNL209W, strain ssb2, hits give low values 1.02 | S. cerevisiae deletion strains, locus YNL233W, strain BNI4, hits give low values 1.01 | S. cerevisiae deletion strains, locus YNL248C, strain rpa49, hits give low values 1.04 | S. cerevisiae deletion strains, locus YNL250W, strain rad50, hits give low values 1 | S. cerevisiae deletion strains, locus YNL271C, strain bni1, hits give low values 0.997 | S. cerevisiae deletion strains, locus YNL298W, strain CLA4, hits give low values 0.993 | S. cerevisiae deletion strains, locus YNL307C, strain MCK1, hits give low values 0.994 | S. cerevisiae deletion strains, locus YNL322C, strain KRE1 (second series), hits give low values 1.03 | S. cerevisiae deletion strains, locus YNL322C, strain KRE1, hits give low values 1.01 | S. cerevisiae deletion strains, locus YNR049C, strain mso1, hits give low values 1.01 | S. cerevisiae deletion strains, locus YNR052C, strain pop2, hits give low values 0.997 | S. cerevisiae deletion strains, locus YOL006C, strain TOP1, hits give low values 1.03 | S. cerevisiae deletion strains, locus YOL012C, strain htz1 1.63 | S. cerevisiae deletion strains, locus YOL147C, strain pex11, hits give low values 0.995 | S. cerevisiae deletion strains, locus YOR001W, strain rrp6, hits give low values 1.04 | S. cerevisiae deletion strains, locus YOR061W, strain CKA2, hits give low values 1.01 | S. cerevisiae deletion strains, locus YOR069W, strain VPS5, hits give low values 1.01 | S. cerevisiae deletion strains, locus YOR070C, strain gyp1, hits give low values 1.01 | S. cerevisiae deletion strains, locus YOR080W, strain dia2, hits give low values 1.04 | S. cerevisiae deletion strains, locus YOR083W, strain WHI5, hits give low values 1.02 | S. cerevisiae deletion strains, locus YOR106W, strain vam3, hits give low values 1.04 | S. cerevisiae deletion strains, locus YOR136W, strain idh2, hits give low values 0.985 | S. cerevisiae deletion strains, locus YOR144C, strain elg1, hits give low values 1 | S. cerevisiae deletion strains, locus YOR184W, strain ser1, hits give low values 0.979 | S. cerevisiae deletion strains, locus YOR231W, strain MKK1, hits give low values 0.955 | S. cerevisiae deletion strains, locus YOR265W, strain rbl2, hits give low values 1.03 | S. cerevisiae deletion strains, locus YOR270C, strain vph1, hits give low values 1.05 | S. cerevisiae deletion strains, locus YOR290C, strain snf2, hits give low values 1.02 | S. cerevisiae deletion strains, locus YOR316C, strain cot1, hits give low values 1 | S. cerevisiae deletion strains, locus YPL051W, strain arl3, hits give low values 1.03 | S. cerevisiae deletion strains, locus YPL055C, strain LGE1, hits give low values 1.03 | S. cerevisiae deletion strains, locus YPL078C, strain atp4, hits give low values 1.02 | S. cerevisiae deletion strains, locus YPL106C, strain sse1, hits give low values 1.03 | S. cerevisiae deletion strains, locus YPL240C, strain hsp82, hits give low values 1.03 | S. cerevisiae deletion strains, locus YPL241C, strain CIN2, hits give low values 0.978 | S. cerevisiae deletion strains, locus YPL256C, strain CLN2, hits give low values 0.951 | S. cerevisiae deletion strains, locus YPR119W, strain clb2, hits give low values 0.995 | S. cerevisiae deletion strains, locus YPR141C, strain kar3, hits give low values 1 | S. cerevisiae deletion strains, locus YPR163C, strain tif3, hits give low values 0.996 | S. cerevisiae deletion strains, locus YPR167C, strain met16, hits give low values 1.01 | S. cerevisiae deletion strains, strain wtn01, hits give low values 0.993 | S. cerevisiae strains, strain wild type, hits give low values 1.01
